Screens deposited in PubChem BioAssay by National Center for Advancing Translational Sciences (NCATS).
MCF10A rerep – A quantitative high throughput screen for small molecules that induce DNA re-replication in MCF 10a normal breast cells. MCF 10A DNA re-replication, Hoechst nuclear intensity, 48 h. Potency, µM (highest dose often 46.1 µM), without a hit: at the top dose activity, positive = re-replication, usual class: activators. 2.9% of 350,000 active. AID 624296, 2012; further: potency means the concentration at half of the fitted maximal effect; % of control where 0% means no effect; nearly all actives have a fitted effect of over 50% in size
ATXN2 expr inh – Primary qHTS for Inhibitors of ATXN expression. HEK-293 ATXN2-luciferase reporter, luminescence, 24 h. Potency, µM (doses to about 57 µM), without a hit: at the top dose activity change, negative = inhibition, hits mostly inhibitors. 0.72% of 360,000 active. AID 1745845, 2022; further: potency means the concentration at half of the fitted maximal effect; on the % scale 0 is the no-effect control and ±100 the full control effect; nearly all actives have a fitted effect of over 55% in size
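ATXN2-luciferase reporter cells (luciferase flanked by upstream and downstream ATXN2 gene portions) were treated 24 h at 37 °C with compounds at up to 57 uM. SteadyGlo luminescence gave expression; GF-AFC fluorescence gave viability.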
PINK1 expr mod – A Quantitative High throughput Screen to Identify Chemical Modulators of PINK1 Expression | Potency, µM (doses to about 76.6 µM), for inactives: at the top dose activation (PINK1 increase), actives largely listed as activators | 0.2% of 410,000 active | AID 624263, 2012 | PINK1 immunofluorescence, high-content cytometry, 24 h; active means well fitted activation curve with a large enough effect; inconclusive means small, poorly fitted or top-dose-only effect; cell line not stated here; further: potency means the concentration at half of the fitted maximal effect; % of control where 0% means no effect; nearly all actives have a fitted effect of over 65% in size
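PINK1 protein, normally rapidly degraded, was detected by immunofluorescence after 24 hour compound treatment of a stable cell line. Titration data (5 concentrations) came from laser-scanning cytometry, with CCCP-treated wells as controls.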
IL-1B inflam inh – qHTS for Inhibitors of Inflammasome Signaling: IL-1-beta AlphaLISA Primary Screen | activity change, % at 57.5 µM | THP-1 LPS/ATP IL-1B secretion, AlphaLISA, 16 h; active compounds read low | 4.7% of 360,000 active; in the data active means activity change below about -50%; inconclusive means mostly about -30% to -49%; further: on the % scale 0 is the no-effect control and ±100 the full control effect
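THP-1 cells pretreated 1 hr with compounds (up to 57.5 uM final), then stimulated with LPS (250 ng/mL final) plus ATP (1.25 mM final); secreted IL-1B measured by AlphaLISA after 16 hr, decreased signal indicating inhibition.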
ATXN viability – Viability Counterscreen for Primary qHTS for Inhibitors of ATXN expression; S2 cells (HEK-293 line with an ATXN2-luciferase reporter) viability, CellTiter-Fluor protease fluorescence, 24 h; AID 651635, 2014; 0.49% of 400,000 active; Potency, µM (top dose mostly 56.7 µM), hits mostly cytotoxic; further: potency means the concentration at half of the fitted maximal effect; nearly all actives have a fitted effect of over 40% in size
SW480 rereplic – A quantitative high throughput screen for small molecules that induce DNA re-replication in SW480 colon adenocarcinoma cells; AID 624297, 2012; 1.8% of 340,000 active; SW480 DNA re-replication, Hoechst DNA content imaging, 48 h; Potency, µM (highest dose often 46.1 µM), inactives show at the highest dose re-replication activation, actives largely listed as activators; further: potency means the concentration at half of the fitted maximal effect; % of control where 0% means no effect; nearly all actives have a fitted effect of over 55% in size
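Treated cells incubate 48 hr (37 C, 5% CO2), are stained 40 min with Hoechst, and nuclear fluorescence is enumerated; a rise in nuclei with high DNA signal marks re-replication.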
Numbers without * were called inactive; i = inactive; ? = inconclusive; . = no result shown; [ ] = dose if it differs, or a comment. Most compounds without a hit are left out; they make up all but 7.1% or so of the library. Unless noted, the call rests on the fitted dose curve; in most records, active means well fitted curve in the direction sought with a large enough effect; inconclusive means small, poorly fitted or top-dose-only effect, or another doubt; inactive means no such curve, though single readings can be large; an effect the other way counts as inactive or inconclusive.

SMILES | MCF10A rerep | ATXN2 expr inh | PINK1 expr mod | IL-1B inflam inh | ATXN viability | SW480 rereplic
COC(=O)/C=C/C(=O)N1CCN(c2ccccc2)CC1 | 17% | 5% | 1% | -91* | i | -2%
N#Cc1ncc(-c2ccc3c(c2)OCCOCCOCCOCCO3)nc1C#N | 18µM* | 14% | 18% | -103* | ? | ?
CC1(C2CCN(Cc3c[nH]c4ccccc34)CC2)NC(=O)N(CCN2CCOCC2)C1=O (configuration not stated) | . | . | 2% | . | i | .
Cn1cnc(=N)c2[nH]cnc21 | . | 292% | . | . | . | .
CCC(=O)/C=C1/Sc2ccc(OC)cc2N1CC | -3% | -30% | -3%[38.3 µM] | 0 | i | -2%
COc1ccccc1-c1nnc2sc(COc3ccc(F)cc3)nn12 | 6% | -5% | 2% | -67* | i | -7%
CCOc1ccc(N2C(=O)CC(N)C2=O)cc1 (configuration not stated) | 18µM* | -2% | 2% | 11 | i | ?
Fc1ccc(CNc2nc(-c3ccccc3)nc3ccccc23)cc1 | ? | -11% | 8% | -62* | i | -44%
COc1cc(C(=O)Nc2sc3c(c2C(=O)NCc2ccco2)CCCC3)cc(OC)c1OC | 18µM* | -10% | 2% | ? | i | -3%
COC(=O)c1cccc(-n2sc3ccccc3c2=O)c1 | ? | -7% | -1% | -101* | ? | 40%
CN(C)N1C(N)=C(C#N)C(c2ccccc2)C2=C1CC(C)(C)CC2=O (configuration not stated) | -21% | 2% | -1% | -11 | i | 2%
COc1cc2c(cc1OC)CN(c1ccc3ccccc3n1)CC2 | ? | -7% | 0% | -89* | i | 2%
O=C(NCC(O)CO)c1c(I)c(C(=O)NCC(O)CO)c(I)c(N(CCO)C(=O)CO)c1I (configuration not stated) | . | -5% | . | . | i | .
Cc1cccc(NC(=S)N(Cc2cccs2)Cc2cc3cc(C)cc(C)c3[nH]c2=O)c1 | 10% | -10% | 10% | 3 | i | -2%
CC(=C(CCOC(=O)C(C)C)SSC(CCOC(=O)C(C)C)=C(C)N(C=O)Cc1cnc(C)nc1N)N(C=O)Cc1cnc(C)nc1N | . | -15% | . | . | i | .
CCCn1c(C)cc(C(=O)CN2C(=O)c3ccccc3S2(=O)=O)c1C | . | . | 0% | 6 | i | .
C=CCNC(=S)NNc1nc(Nc2ccccc2)nc(N2CCCCC2)n1 | 15% | -17% | 3% | -63* | i | 4%
Cc1ccc2[nH]c(C(=O)N3CCc4c(cnc(C)c4CNC(=O)c4ccccc4F)C3)cc2c1 | . | . | -1% | . | i | .
Cc1ccc(O)c(N=CC2=C(O)c3ccccc3C2=O)c1 | ? | 38% | 0% | -1 | i | ?
COc1cccc2ccc(CC(O)(c3ccccc3)c3ccccc3)nc12 | . | . | 40µM* | 30 | i | .
Nc1ccc(Cc2ccc([N+](=O)[O-])cc2)cc1 | 11% | 5% | -2% | -50* | i | -2%
CC(C)c1ccc(/C=C/C(=O)N2CCOCC2)cc1 | ? | 46% | 0% | -13 | i | 1%
O=Cc1cc2c(cc1[B-](F)(F)F)OCO2 | -52% | 8% | 0% | 1 | i | 16µM*
CC(C)(C)OC(=O)[C@H](Cc1ccccc1)NC(=O)c1[nH]cnc1C(=O)Nc1ccc(Cl)cc1 | ? | ? | -2% | -59* | . | ?
COc1cc2c(cc1OC)C(C)N(C(=O)c1ccc(Br)o1)CC2 (configuration not stated) | 17% | -14% | 7% | -16 | i | 20%
SMILES | MCF10A rerep | ATXN2 expr inh | PINK1 expr mod | IL-1B inflam inh | ATXN viability | SW480 rereplic
COc1cccc(N2CC(=O)Nc3c(oc4nc(-c5ccccc5)cc(C)c34)C2=O)c1 | 5% | . | 5% | ? | i | 0%
Cc1cc(-c2ccccc2)nc(N/N=C/c2cccnc2)n1 | -5% | -1% | 2% | -4 | i | -7%
O=C(CCN1Cc2ccccc2C1)c1ccc2c(c1)OCCO2 | -3% | ? | . | -90* | . | 13%
Cc1ccc(NC(=O)Cn2c(=O)n(CCCCC(=O)NCc3ccccc3Cl)c(=O)c3ccccc32)cc1C | . | -1% | 2% | . | i | .
CCOC(=O)c1cc(C(C)(C)C)oc1CNC(=O)c1c(C)oc2c1CCCC2 | 21µM* | -5% | -1% | -5 | i | 20%
CCOC(=O)C1(Cc2ccccc2)CCN(Cc2ccc(COC)o2)CC1 | -1% | -15% | 5% | -10 | i | -3%
Cc1ccc2c(c1)C1(C(=O)N2)N2CCCC2C(C(=O)c2ccc3ccccc3c2)C12C(=O)Nc1ccccc12 (configuration not stated) | ? | 25% | 0% | -86* | i | ?
COc1ccc(Cl)cc1NC(=O)CSc1cn(CC(=O)N2CCCCC2)c2ccccc12 | . | . | 2% | . | . | .
CCCN(CC)C(CC)C(=O)Nc1c(C)cccc1C (configuration not stated) | . | . | . | . | i | .
N=C1SCC(=O)N1c1ncc(Cc2ccc(F)cc2)s1 | ? | ? | 4% | -104* | ? | 12%
O=C(Nc1ccccc1Cl)Nc1ccccc1Cl | -3% | 5% | 5% | 7 | i | 15%
C[C@H](NC(=O)c1nc[nH]c1C(=O)NCc1ccc(CNC(=O)OC(C)(C)C)cc1)c1ccccc1 | 15µM* | ? | 5% | -22 | ? | 4%
Cc1cc(C)n(-c2nc3cc(Cl)ccc3nc2N2CCN(c3ccccc3F)CC2)n1 | . | 4% | 5% | . | i | .
Cn1nc(C(F)(F)F)c(-c2ccc(F)cc2)c1NC(=O)c1ccco1 | -2% | -5% | 6% | 21 | i | -4%
S=C1SCN(Cc2ccccc2)CN1Cc1ccccc1 | 33µM* | -18% | 0% | -22 | i | ?
